Measurements reported in PubChem BioAssay (NCATS).
Results filed as inconclusive are left out. Where a call stands in place of a potency, no number is given. Values without a mark were called inactive. Active and inactive are the calls of the source. Calls follow the shape of the dose curve; as a rule, active = well fitted curve in the direction sought with a large enough effect; inconclusive = small, poorly fitted or top-dose-only effect, or another doubt; inactive = no such curve, though single readings can be large; an effect the other way counts as inactive or inconclusive.

Tests used:
[1] = molecular target: Glutathione peroxidase 1 (Homo sapiens) (UniProt P07203); assay: Primary qHTS Assay for Inhibitors of Recombinant Selenoprotein Glutathione Peroxidase 1 (GPX1) (AID 1845191); also: nearly all actives have a fitted effect of over 65% in size
How it was run: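 GPX1 10 nM, GR 100 nM, GSH 1 mM, NADPH 0.5 mM, CHP 0.5 mM (final). 30-min cpd preincubation, RT. Ex340/Em450 read t=0, t=15 min.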

[2] = molecular target: Phospholipid hydroperoxide glutathione peroxidase GPX4 (Homo sapiens) (UniProt P36969); assay: Primary qHTS Assay for Inhibitors of Recombinant Selenoprotein Glutathione Peroxidase 4 (GPX4) (AID 1845192); also: nearly all actives have a fitted effect of over 65% in size
How it was run: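 qHTS, GR-coupled: GPX4 200 nM + cpd 30 min RT → GSH 1 mM, NADPH 0.5 mM, GR 100 nM → CHP 0.5 mM start; fluor 340/450 at t0 and t15 min; no-enzyme wells as control.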

[3] = Quantitative High-Throughput drug screen in 47 multiple myeloma cell lines against the NCATS MIPE library collection: EJM_DSMZ cell viability assay (AID 1918926; also: nearly all actives have a fitted effect of over 30% in size; also: potency is read from the fitted curve at half-maximal effect)
How it was run: (§1)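 CellTiter-Glo ATP luminescence gave viability after 48 h compound treatment at 37C of 500 multiple myeloma cells per well. Normalisation used DMSO-only wells as 100% and media-only wells as 0% viability; primary qHTS of approved and investigational drugs.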

[4] = Quantitative High-Throughput drug screen in 47 multiple myeloma cell lines against the NCATS MIPE library collection: ARP1_JJKsccF8 cell viability assay (AID 1918928; also: nearly all actives have a fitted effect of over 40% in size; also: potency is read from the fitted curve at half-maximal effect)
How it was run: (§2)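 500 cells/well; MIPE 4.0 library pinned in; 48 h, 37 °C, 5% CO2; CellTiter-Glo ATP luminescence. Controls: DMSO = 100% viability, medium only = 0%.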

[5] = Quantitative High-Throughput drug screen in 47 multiple myeloma cell lines against the NCATS MIPE library collection: Karpas620_DSMZ cell viability assay (AID 1918959); also: nearly all actives have a fitted effect of over 30% in size; also: potency is read from the fitted curve at half-maximal effect
How it was run: (§3)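 qHTS of the MIPE 4.0 collection: 500 myeloma cells/well, 48 h drug exposure at 37C in 5% CO2, then CellTiter-Glo for 5 min at room temperature before luminescence reading.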

[6] = Quantitative High-Throughput drug screen in 47 multiple myeloma cell lines against the NCATS MIPE library collection: JIM1_ECACC cell viability assay (AID 1918964; also: potency is read from the fitted curve at half-maximal effect)
How it was run: as §1

[7] = Quantitative High-Throughput drug screen in 47 multiple myeloma cell lines against the NCATS MIPE library collection: H1112_PLB cell viability assay (AID 1918967; also: nearly all actives have a fitted effect of over 30% in size; also: potency is read from the fitted curve at half-maximal effect)
How it was run: as §1

[8] = Quantitative High-Throughput drug screen in 47 multiple myeloma cell lines against the NCATS MIPE library collection: Karpas25_ECACC cell viability assay (AID 1918968; also: nearly all actives have a fitted effect of over 35% in size; also: potency is read from the fitted curve at half-maximal effect)
How it was run: as §1

[9] = Quantitative High-Throughput drug screen in 47 multiple myeloma cell lines against the NCATS MIPE library collection: AMO1_DSMZ cell viability assay (AID 1918927; also: nearly all actives have a fitted effect of over 30% in size; also: potency is read from the fitted curve at half-maximal effect)
How it was run: as §1

[10] = Quantitative High-Throughput drug screen in 47 multiple myeloma cell lines against the NCATS MIPE library collection: KMM1_JCRB cell viability assay (AID 1918960); also: nearly all actives have a fitted effect of over 30% in size; also: potency is read from the fitted curve at half-maximal effect
How it was run: as §2

[11] = Quantitative High-Throughput drug screen in 47 multiple myeloma cell lines against the NCATS MIPE library collection: KHM11_PLB cell viability assay (AID 1918962); also: nearly all actives have a fitted effect of over 35% in size
How it was run: as §3

[12] = Quantitative High-Throughput drug screen in 47 multiple myeloma cell lines against the NCATS MIPE library collection: JIM3_ECACC cell viability assay (AID 1918963; also: nearly all actives have a fitted effect of over 35% in size; also: potency is read from the fitted curve at half-maximal effect)
How it was run: as §3

[13] = Quantitative High-Throughput drug screen in 47 multiple myeloma cell lines against the NCATS MIPE library collection: ARD_JJKsccE7 cell viability assay (AID 1918929; also: potency is read from the fitted curve at half-maximal effect)
How it was run: as §1

[14] = Quantitative High-Throughput drug screen in 47 multiple myeloma cell lines against the NCATS MIPE library collection: JJN3_DSMZ cell viability assay (AID 1918966; also: nearly all actives have a fitted effect of over 50% in size; also: potency is read from the fitted curve at half-maximal effect)
How it was run: as §1

[15] = Quantitative High-Throughput drug screen in 47 multiple myeloma cell lines against the NCATS MIPE library collection: Karpas417_ECACC cell viability assay (AID 1918961); conditions: Karpas417 myeloma viability, CellTiter-Glo ATP luminescence, 48 h; viability (% of DMSO): at 45.8 µM (top of the series); also: potency is read from the fitted curve at half-maximal effect
How it was run: (§4)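 Luminescent ATP measurement with CellTiter-Glo gives viability, scaled between DMSO-only wells (100%) and media-only wells (0%). Cells, 500 per well, faced library compounds for 48 hours at 37C.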

[16] = Quantitative High-Throughput drug screen in 47 multiple myeloma cell lines against the NCATS MIPE library collection: INA6_PLB cell viability assay (AID 1918965; also: nearly all actives have a fitted effect of over 55% in size; also: potency is read from the fitted curve at half-maximal effect)
How it was run: as §4

[17] = Quantitative High-Throughput drug screen in 47 multiple myeloma cell lines against the NCATS MIPE library collection: FR4_PLB cell viability assay (AID 1918924; also: nearly all actives have a fitted effect of over 35% in size)
How it was run: as §3

[18] = Quantitative High-Throughput drug screen in 47 multiple myeloma cell lines against the NCATS MIPE library collection: Delta47_JCRB cell viability assay (AID 1918925; also: nearly all actives have a fitted effect of over 45% in size)
How it was run: as §1

Phospholipid hydroperoxide glutathione peroxidase GPX4 (Homo sapiens), sequence (P36969 whole entry, looked up): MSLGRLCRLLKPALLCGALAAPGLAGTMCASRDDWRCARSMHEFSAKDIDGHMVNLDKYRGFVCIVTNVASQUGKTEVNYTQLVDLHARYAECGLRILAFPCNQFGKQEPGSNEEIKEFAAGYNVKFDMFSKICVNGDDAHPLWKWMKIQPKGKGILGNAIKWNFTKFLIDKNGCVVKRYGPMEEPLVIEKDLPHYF
Glutathione peroxidase 1 (Homo sapiens), sequence (P07203 whole entry, looked up): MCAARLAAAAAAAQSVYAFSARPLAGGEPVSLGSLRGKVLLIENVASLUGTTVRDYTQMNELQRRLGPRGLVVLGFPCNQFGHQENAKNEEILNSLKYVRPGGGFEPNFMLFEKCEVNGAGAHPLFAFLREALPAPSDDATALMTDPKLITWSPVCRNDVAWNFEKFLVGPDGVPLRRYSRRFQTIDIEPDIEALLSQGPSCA

Structure (SMILES): O=C1NC(=O)C(c2ccccc2[N+](=O)[O-])=C1Nc1ccc(O)c(Cl)c1
- Potency [1]: inactive
- Potency [2]: inactive
- Potency [3]: inactive
- Potency [4]: inactive
- Potency [5]: inactive
- Potency [6]: inactive
- Potency [7]: inactive
- Potency [8]: 13.2 µM (active)

Structure (SMILES): COc1c2occc2cc2ccc(=O)oc12
- Potency [1]: inactive
- Potency [2]: inactive
- Potency [3]: inactive
- Potency [9]: inactive
- Potency [4]: inactive
- Potency [5]: inactive
- Potency [10]: inactive
- Potency [11]: inactive
- Potency [12]: inactive
- Potency [6]: inactive
- Potency [7]: inactive

Structure (SMILES): Cc1c(C(=O)NN2CCCCC2)nn(-c2ccc(Cl)cc2Cl)c1-c1ccc(Cl)cc1
- Potency [1]: inactive
- Potency [2]: inactive
- Potency [3]: inactive
- Potency [9]: 16.6 µM (active)
- Potency [13]: 16.6 µM (active)
- Potency [5]: 20.9 µM (active)
- Potency [10]: 23.5 µM (active)
- Potency [12]: 23.5 µM (active)
- Potency [6]: 11.8 µM (active)
- Potency [14]: 20.9 µM (active)
- Potency [7]: 23.5 µM (active)

Structure (SMILES): CC1=C(C(=O)O)N2C(=O)[C@@H](NC(=O)[C@H](N)C3=CCC=CC3)[C@H]2SC1
- Potency [3]: inactive
- Potency [4]: inactive
- Potency [5]: inactive
- Potency [10]: inactive
- Potency [11]: inactive
- Potency [12]: inactive
- Potency [7]: inactive
- Potency [8]: inactive

Structure (SMILES): Cc1cc2cc3c(C)cc(=O)oc3c(C)c2o1
- Potency [1]: inactive
- Potency [2]: inactive
- Potency [3]: 5.9 µM (active)
- Potency [5]: 23.5 µM (active)
- Potency [14]: 5.26 µM (active)

Structure (SMILES): Clc1ccc(C(Cn2ccnc2)OCc2ccsc2Cl)c(Cl)c1 (stereo not given)
- Potency [1]: inactive
- Potency [2]: inactive
- Potency [3]: 14.8 µM (active)
- Potency [9]: 18.7 µM (active)
- Potency [15]: 18.7 µM (active)
- Potency [14]: inactive

Structure (SMILES): CCOC(=O)C(C)Oc1cccc2c(=O)n(CC(=O)Nc3ccc4c(c3)OCCO4)ccc12 (stereo not given)
- Potency [1]: inactive
- Potency [2]: inactive
- Potency [3]: inactive
- Potency [9]: 16.6 µM (active)
- Potency [13]: inactive
- Potency [5]: inactive
- Potency [10]: 13.2 µM (active)
- Potency [11]: inactive
- Potency [6]: inactive
- Potency [16]: inactive
- Potency [7]: inactive

Structure (SMILES): Clc1ccc(C(Cn2ccnc2)OCc2ccc(Sc3ccccc3)cc2)c(Cl)c1 (stereo not given)
- Potency [1]: inactive
- Potency [2]: inactive
- Potency [9]: 20.9 µM (active)
- Potency [13]: 26.4 µM (active)
- Potency [5]: 18.7 µM (active)
- Potency [10]: 20.9 µM (active)
- Potency [6]: 20.9 µM (active)
- Potency [16]: 26.4 µM (active)
- Potency [8]: 18.7 µM (active)

Structure (SMILES): COc1cc(C(C)=O)ccc1OCCCN1CCC(c2noc3cc(F)ccc23)CC1
- Potency [1]: inactive
- Potency [2]: inactive
- Potency [3]: inactive
- Potency [12]: inactive
- Potency [7]: inactive
- Potency [8]: 1.87 µM (active)

Structure (SMILES): N=C(N=C(N)N)N1CCOCC1
- Potency [17]: inactive
- Potency [3]: inactive
- Potency [9]: inactive
- Potency [4]: inactive
- Potency [13]: inactive
- Potency [5]: inactive
- Potency [10]: inactive
- Potency [12]: inactive
- Potency [6]: inactive
- Potency [16]: inactive
- Potency [7]: inactive

Structure (SMILES): NCCCCNCCCN
- Potency [1]: inactive
- Potency [2]: inactive
- Potency [3]: 23.5 µM (active)
- Potency [9]: inactive
- Potency [4]: 16.6 µM (active)
- Potency [13]: inactive
- Potency [5]: 18.7 µM (active)
- Potency [12]: 18.7 µM (active)
- Potency [14]: 2.96 µM (active)
- Potency [8]: 18.7 µM (active)

Structure (SMILES): CC1(C)NC(=O)N(c2ccc([N+](=O)[O-])c(C(F)(F)F)c2)C1=O
- Potency [1]: inactive
- Potency [2]: inactive
- Potency [9]: inactive
- Potency [13]: inactive
- Potency [5]: inactive
- Potency [10]: inactive
- Potency [11]: inactive
- Potency [6]: 0.235 µM (active)
- Potency [16]: 3.32 µM (active)
- Potency [7]: 11.8 µM (active)

Structure (SMILES): N=C(N)c1ccc2cc(OC(=O)c3ccc(N=C(N)N)cc3)ccc2c1
- Potency [1]: inactive
- Potency [2]: inactive
- Potency [3]: 18.7 µM (active)
- Potency [9]: inactive
- Potency [13]: inactive
- Potency [5]: inactive
- Potency [10]: inactive
- Potency [12]: inactive
- Potency [6]: inactive
- Potency [7]: inactive
- Potency [8]: 9.35 µM (active)

Structure (SMILES): Cc1ccc(C(=O)c2cc(O)c(O)c([N+](=O)[O-])c2)cc1
- Potency [1]: inactive
- Potency [2]: inactive
- Potency [4]: inactive
- Potency [13]: 20.9 µM (active)
- Potency [8]: 26.4 µM (active)

Structure (SMILES): C=CCc1cc(OC)c(O)c(C(=O)NCCO)c1
- Potency [17]: inactive
- Potency [18]: inactive
- Potency [3]: inactive
- Potency [9]: inactive
- Potency [5]: inactive
- Potency [10]: inactive
- Potency [15]: inactive
- Potency [11]: inactive
- Potency [12]: inactive
- Potency [16]: inactive
- Potency [7]: inactive
- Potency [8]: inactive

Structure (SMILES): CC(C)Oc1ccc2c(=O)c(-c3ccccc3)coc2c1
- Potency [1]: inactive
- Potency [2]: inactive
- Potency [3]: inactive
- Potency [9]: inactive
- Potency [13]: inactive
- Potency [11]: inactive
- Potency [12]: inactive
- Potency [6]: inactive
- Potency [7]: inactive

Structure (SMILES): Cc1cccc(C)c1OCC(=O)N[C@@H](Cc1ccccc1)[C@@H](O)C[C@H](Cc1ccccc1)NC(=O)[C@H](C(C)C)N1CCCNC1=O
- Potency [1]: inactive
- Potency [2]: inactive
- Potency [9]: 8.33 µM (active)
- Potency [13]: 5.9 µM (active)
- Potency [10]: 6.62 µM (active)
- Potency [11]: inactive
- Potency [12]: 20.9 µM (active)
- Potency [7]: 16.6 µM (active)

Structure (SMILES): COC(=O)C1=C(C)NC(C)=C(C(=O)OCCCN2CCC(c3ccccc3)(c3ccccc3)CC2)C1c1cccc([N+](=O)[O-])c1 (stereo not given)
- Potency [1]: inactive
- Potency [17]: inactive
- Potency [3]: inactive
- Potency [9]: inactive
- Potency [13]: inactive
- Potency [5]: inactive
- Potency [11]: inactive
- Potency [12]: inactive
- Potency [7]: inactive
